Data published in PubChem BioAssay (NCATS).
Values joined by “and” are separate entries in the source; they are usually repeats but may differ in a detail not shown here. Equal entries are not always repeated. Inconclusive results are not listed. Some structures have more than one record in an assay (separate samples or runs), and their calls can disagree. Active and inactive are the calls of the source. Calls follow the shape of the dose curve; as a rule, active = well fitted inhibition curve with a large enough effect; inconclusive = small, poorly fitted or top-dose-only effect; inactive = flat fitted curve, though single readings scatter.

What was measured:
P93_24 = test: qHTS profiling for inhibitors of Plasmodium falciparum proliferation (AID 504749); also: potency is read from the fitted curve at half-maximal effect; settings: P. falciparum in erythrocytes, SYBR Green DNA, 72 h; series mostly up to 28.7 µM
Summary of the method: (§1)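 Readout was DNA-dye fluorescence from lysed cultures, ex 485/em 535 nm. Parasitized red cells had grown 72 h with compound; data scaled between 0.29 uM artemisinin and DMSO wells and corrected using vehicle-only plates.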

P94_40 = test: as above; settings: P. falciparum in erythrocytes, SYBR Green DNA, 72 h; series mostly up to 28.7 µM
Summary of the method: as §1

PAD = test: as above; settings: P. falciparum in erythrocytes, SYBR Green DNA, 72 h; series mostly up to 28.7 µM
Summary of the method: as §1

PC15 = test: as above; settings: P. falciparum in erythrocytes, SYBR Green DNA, 72 h; series mostly up to 28.7 µM
Summary of the method: as §1

PC26 = test: as above; settings: P. falciparum in erythrocytes, SYBR Green DNA, 72 h; series mostly up to 28.7 µM
Summary of the method: as §1

PC49 = test: as above; settings: P. falciparum in erythrocytes, SYBR Green DNA, 72 h; series mostly up to 28.7 µM
Summary of the method: as §1

SC27B = test: as above; settings: P. falciparum in erythrocytes, SYBR Green DNA, 72 h; series mostly up to 28.7 µM
Summary of the method: as §1

TAB109 = test: as above; settings: P. falciparum in erythrocytes, SYBR Green DNA, 72 h; series mostly up to 28.7 µM
Summary of the method: as §1

TAB113 = test: as above; settings: P. falciparum in erythrocytes, SYBR Green DNA, 72 h; series mostly up to 28.7 µM
Summary of the method: as §1

TAB165 = test: as above; settings: P. falciparum in erythrocytes, SYBR Green DNA, 72 h; series mostly up to 28.7 µM
Summary of the method: as §1

W2 = test: as above; settings: P. falciparum in erythrocytes, SYBR Green DNA, 72 h; series mostly up to 28.7 µM
Summary of the method: as §1

CRL-7250 = normal cell line; test: Cytotoxic Profiling of Annotated Libraries Using Quantitative High-Throughput Screening (AID 1296008); settings: Five cell lines viability, CellTiter-Glo ATP luminescence, 48-72 h; max response: stronger effect = lower value; also: potency is read from the fitted curve at half-maximal effect; as to max response: % is scaled to controls: 0 for no effect and ±100 for the full control effect
Summary of the method: (§2)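 Cells exposed to compounds for 48 or 72 hr at 37 degrees Celsius. Viability read as ATP-coupled luminescence with CellTiter-Glo after 10 min at room temperature.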

HEK293 = test: as above; settings: Five cell lines viability, CellTiter-Glo ATP luminescence, 48-72 h; max response: stronger effect = lower value
Summary of the method: as §2

HaCat [1] = test: as above; settings: Five cell lines viability, CellTiter-Glo ATP luminescence, 48-72 h; max response: stronger effect = lower value
Summary of the method: as §2

KB-3-1 = test: as above; settings: Five cell lines viability, CellTiter-Glo ATP luminescence, 48-72 h; max response: stronger effect = lower value
Summary of the method: as §2

NIH3T3 = test: as above; settings: Five cell lines viability, CellTiter-Glo ATP luminescence, 48-72 h; max response: stronger effect = lower value
Summary of the method: as §2

HACAT [2] = test: qHTS assay to identify novel small-molecules to repurpose for Merkel cell carcinoma treatment (AID 1296009); settings: MCC and control cell lines, CellTiter-Glo viability, 72 h; at 44.8 µM (top of the series) unless noted
Summary of the method: (§3)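 Cells were incubated with compound for 72 hr at 37 degree celsius before CellTiter-Glo addition. Luminescence was normalized with no-cell wells as full cytotoxicity and DMSO as baseline.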

MCC-13 = test: as above; settings: MCC and control cell lines, CellTiter-Glo viability, 72 h; series mostly up to 46 µM
Summary of the method: as §3

MCC-26 = test: as above; settings: MCC and control cell lines, CellTiter-Glo viability, 72 h; series mostly up to 46 µM
Summary of the method: as §3

HEK293T = test: as above; settings: MCC and control cell lines, CellTiter-Glo viability, 72 h; at 44.8 µM (top of the series) unless noted
Summary of the method: as §3
Also: nearly all actives have a fitted effect of over 60% in size.

O=c1cc(O)c(Cl)c[nH]1
inactive: Potency (P93_24) | Potency (P94_40) | Potency (PAD) | Potency (PC15) | Potency (PC26) | Potency (PC49) | Potency (SC27B) | Potency (TAB109) | Potency (TAB113) | Potency (TAB165) | Potency (W2) | max response (CRL-7250) -3.23% | outcome (CRL-7250) | max response (HEK293) 3.54% and 0.705% | max response (HaCat [1]) -15.6% | outcome (HaCat [1]) | max response (KB-3-1) 2.19% | max response (NIH3T3) 2.08% | outcome (NIH3T3) | outcome (HACAT [2]) | Potency (MCC-13) | Potency (MCC-26)

CC(=O)[C@H]1CC[C@H]2[C@@H]3CC=C4C[C@@H](O)CC[C@]4(C)[C@H]3CC[C@]12C
inactive: max response (CRL-7250) 3.91% | outcome (CRL-7250) | max response (HEK293) -4.16% and 0.472% | max response (HaCat [1]) 2.2% | outcome (HaCat [1]) | max response (KB-3-1) -0.265% and 8.01% | max response (NIH3T3) 0.775% | outcome (NIH3T3) | outcome (HACAT [2]) | Potency (MCC-13) | Potency (MCC-26)

C[C@@H]1CN(c2c(F)c(N)c3c(=O)c(C(=O)O)cn(C4CC4)c3c2F)C[C@H](C)N1
inactive: max response (CRL-7250) -4.39% | outcome (CRL-7250) | outcome (HEK293) | max response (HaCat [1]) -0.171% | outcome (HaCat [1]) | max response (KB-3-1) 8.25% and 3.23% | max response (NIH3T3) 0.0179% and 2.17% | outcome (HACAT [2]) inactive [at 17.4 µM] | outcome (HEK293T) inactive [at 17.4 µM] | Potency (MCC-13) | Potency (MCC-26)

O=S(=O)(O)CCS
inactive: Potency (P93_24) | Potency (P94_40) | Potency (PAD) | Potency (PC15) | Potency (PC26) | Potency (PC49) | Potency (SC27B) | Potency (TAB109) | Potency (TAB113) | Potency (TAB165) | Potency (W2) | max response (CRL-7250) 3.2% | outcome (CRL-7250) | max response (HEK293) -11.9% | outcome (HEK293) | max response (HaCat [1]) -12.1% | outcome (HaCat [1]) | max response (KB-3-1) 0.578% | max response (NIH3T3) 1.04% and -6.12% | outcome (HACAT [2]) | outcome (HEK293T) | Potency (MCC-13)

NNC(=O)c1ccncc1
inactive: max response (CRL-7250) 4.6% | outcome (CRL-7250) | max response (HEK293) 3.4% and -0.464% | outcome (HaCat [1]) | max response (KB-3-1) -14.7% and 6.97% | max response (NIH3T3) 1.44% | outcome (HACAT [2]) | Potency (MCC-13) | Potency (MCC-26)

O=NN(CCCl)C(=O)NC1CCCCC1
inactive: Potency (P93_24) | Potency (P94_40) | Potency (PAD) | Potency (PC15) | Potency (PC26) | Potency (PC49) | Potency (SC27B) | Potency (TAB109) | Potency (TAB113) | Potency (TAB165) | Potency (W2) | max response (CRL-7250) 4.87% | outcome (CRL-7250) | max response (HaCat [1]) 4.22% | outcome (HaCat [1]) | max response (KB-3-1) 2.75% | outcome (KB-3-1) | max response (NIH3T3) -1.41% | outcome (NIH3T3) | outcome (HACAT [2]) | outcome (HEK293T) | Potency (MCC-13)

CCOC(=O)[C@H](CCc1ccccc1)N[C@H]1CS[C@H](c2cccs2)CN(CC(=O)O)C1=O
inactive: Potency (PC15) | Potency (PC26) | Potency (PC49) | Potency (TAB109) | Potency (TAB113) | max response (CRL-7250) -9.28% | outcome (CRL-7250) | max response (HEK293) 4.3% | outcome (HEK293) | max response (HaCat [1]) 4.5% | outcome (HaCat [1]) | max response (KB-3-1) 4.95% | max response (NIH3T3) 3.22% and 0.311% | outcome (HACAT [2]) | outcome (HEK293T) | Potency (MCC-13) | Potency (MCC-26)

CN(Cc1cc(Br)cc(Br)c1N)C1CCCCC1
active: Potency (W2) 4.26 µM
inactive: Potency (PAD) | Potency (PC15) | Potency (PC26) | Potency (PC49) | Potency (SC27B) | Potency (TAB109) | Potency (TAB113) | max response (CRL-7250) 1.14% | outcome (CRL-7250) | outcome (HEK293) | max response (HaCat [1]) 3.33% | outcome (HaCat [1]) | max response (KB-3-1) 2.85% and 5.96% | max response (NIH3T3) 1.21% | outcome (NIH3T3) | outcome (HACAT [2]) | outcome (HEK293T) | Potency (MCC-13) | Potency (MCC-26)

Cc1nnc(C(=O)NC(C)(C)c2nc(C(=O)NCc3ccc(F)cc3)c(O)c(=O)n2C)o1
inactive: max response (CRL-7250) 1.7% and -8.84% | outcome (CRL-7250) | max response (HEK293) -1.41% and 1.54% and -3.51% | max response (HaCat [1]) -1.85% and 3.43% | outcome (HaCat [1]) | max response (KB-3-1) -0.518% and 8.61% | max response (NIH3T3) -3.12% and 2.12% | outcome (NIH3T3) | outcome (HACAT [2]) | Potency (MCC-13) | Potency (MCC-26)

O=C(N[C@H](CO)[C@H](O)c1ccc([N+](=O)[O-])cc1)C(Cl)Cl
inactive: max response (CRL-7250) 2.58% | outcome (CRL-7250) | outcome (HEK293) | max response (HaCat [1]) -14.6% and -20.9% | max response (KB-3-1) -16.7% | outcome (KB-3-1) | max response (NIH3T3) 4.84% and -8.61% | outcome (HEK293T) | Potency (MCC-13)
active: Potency (HEK293) 15.4 µM

CCCN[C@H]1CCc2nc(N)sc2C1
inactive: Potency (P93_24) | Potency (P94_40) | Potency (PAD) | Potency (PC15) | Potency (PC26) | Potency (PC49) | Potency (SC27B) | Potency (TAB109) | Potency (TAB113) | Potency (TAB165) | Potency (W2) | max response (CRL-7250) 0.673% | outcome (CRL-7250) | outcome (HEK293) | max response (HaCat [1]) 3.55% | outcome (HaCat [1]) | max response (KB-3-1) 5.22% and 4.84% | max response (NIH3T3) 4.11% and -1.47% | outcome (HACAT [2]) | outcome (HEK293T) | Potency (MCC-13) | Potency (MCC-26)
